This assay deals with Lysosomal acid glucosylceramidase (Homo sapiens) (UniProt P04062). Kind of assay: Activators of Human alpha-Glucosidase as a Potential Chaperone Treatment of Pompe Disease: Alpha-Galactosidase Counter Screen. As to conditions: purified human alpha-galactosidase, 4-MU fluorogenic substrate. The source says: Alpha-glucosidase is responsible for hydrolysis of terminal, non-reducing 1,4-linked alpha-D-glucose residues with release of alpha-D-glucose. It is a lysosomal hydrolase that is required for the degradation of a small percentage (1-3%) of cellular glycogen in human. Deficiency of this enzyme results in glycogen-storage disease type II (GSDII), also referred to as Pompe disease, an autosomal recessive disorder. Structurally normal glycogen is accumulated in lysosomes and cytoplasm in affected patients, primarily in muscle tissues. Excessive glycogen storage within lysosomes may interrupt normal functioning of other organelles and leads to cellular injury. In turn, this leads to enlargement and dysfunction of the entire organ involved (eg, cardiomyopathy and muscle weakness). […]
This is a fluorogenic enzyme assay with 4-methylumbelliferyl-[…] as the substrate and human alpha-galactosidase as the enzyme preparation. […] 4-methyllumbelliferone, can be excited at 365 nm and emits at 440 nm which can be detected by a standard fluorescence plate reader. […] In the AC50 values were determined from concentration-response data modeled with the standard Hill equation. […] (5) Add 2 ul stop solution (1M NaOH and 1M Glycine mixture, pH 10) (6) Detect the assay plate in a ViewLux plate reader (PerkinElmer) with Ex=365 nm and Em=440nm. […]

The results in this text go back to PubChem BioAssay AID540361 (National Center for Advancing Translational Sciences (NCATS), 2011).

Molecules are shown by their SMILES. Records with an inconclusive call do not appear. Calls of active or inactive are those of the source. Calls come from the whole dose curve; as a rule, active = well fitted curve in the direction sought with a large enough effect; inconclusive = small, poorly fitted or top-dose-only effect, or another doubt; inactive = no such curve, though single readings can be large or run the other way.

With `CCCN1CNc2c(c(=O)[nH]c(=S)n2CCc2cccc(Cl)c2Cl)C1`, the Potency is 9.13 µM (active).
